# Records with an inconclusive call do not appear. Where a call stands in place of a potency, no number is given. Active and inactive are the calls of the source. Calls follow the shape of the dose curve; as a rule, active = well fitted cell-killing curve with a large enough effect in the repeat runs; inconclusive = weak or mixed curves, or effect the other way; inactive = flat fitted curve, though single readings scatter.
# Assay: Caspase-3/7 induction in HepG2 cells by small molecules, qHTS cell viability counter screen (AID 1346981); also: nearly all actives have a fitted effect of over 30% in size
# Conditions: CellTiter-Fluor fluorescence, 17 h; series mostly up to 92.4 µM
# Text: U.S. Tox21 Program National Center for Advancing Translational Sciences [NCATS] NIH Chemical Genomics Center [NCGC] U.S. Environmental Protection Agency [EPA] National Institutes of Environmental Health Sciences [NIEHS] National Toxicology Program [NTP] U.S. Food and Drug Administration [FDA] Tox21 Assay Overview: Apoptosis is a process of programmed cell death and plays a central role in the development of multicellular organisms. It is a highly regulated process and induces cell death by activating caspases, which are the members of cysteine aspartic acid-specific protease (caspase) family. Caspases involved in apoptosis are classified by their mechanism of action as initiator caspases (caspase-2, -8, -9 and -10) and executioner caspases (caspase-3, -6, and -7). Inhibition of apoptosis results in number of cancers, autoimmune diseases, inflammatory diseases and viral infection. To identify small molecule compounds that induce apoptosis, a homogeneous, luminescent Caspase-Glo 3/7 assay was used. Wild type HepG2 cells were used to screen Tox21 libraries for identifying caspase-3/7 activity inducers. Also cytotoxicity of the compounds was tested in parallel by measuring the cell viability using CellTiter-Fluor assay system in the same wells.
# Tox21 Assay Protocol Summary: HepG2 cells were dispensed at 2,000 per well in 5uL of culture medium into white solid bottom 1536-well plates (Corning Life Sciences, Corning, NY) using a Multidrop Combi (Thermo Scientific, Waltham, MA) dispenser. The assay plates were incubated at 37 C and 5% CO2 for 5hr, and then 23nL of compounds dissolved in DMSO and positive control were transferred using a Pintool station ([…], San Diego, CA). The assay plates were incubated at 37C and 5% CO2 for 17hr. For cytotoxicity read, after 16hr incubation at 37C, 1uL CellTiter-Fluor reagent (Promega Corporation, Madison, WI) was added to each well of the assay plates using Flying Reagent Dispenser (FRD, Aurora Discovery, San Diego, CA). After 1hr incubation at 37C and 5% CO2, the fluorescence signal was quantified using a ViewLux plate reader (PerkinElmer, Shelton, CT).
# Potency is read from the fitted curve at half-maximal effect.
row,SMILES,Potency
1,[O-][Cl+]O,inactive
2,CCCCCCC#N,inactive
3,CCC(COC(=O)c1cc(OC)c(OC)c(OC)c1)(c1ccccc1)N(C)C (stereo not given),inactive
4,OC(c1ccc(Cl)cc1)(c1ccc(Cl)cc1)c1cccnc1,inactive
5,CCCCCCCCOC(=O)c1ccc(C(=O)OCCCCCCCC)c(C(=O)OCCCCCCCC)c1,inactive
6,O=[N+]([O-])C(Br)(CO)CO,inactive
7,O=S1OC[C@@H]2[C@H](CO1)[C@]1(Cl)C(Cl)=C(Cl)[C@@]2(Cl)C1(Cl)Cl (stereo not given in full),inactive
8,CNP(=O)(OC)Oc1ccc(C(C)(C)C)cc1Cl (stereo not given),inactive
9,CC1(C)[C@H](C=C(Cl)Cl)[C@@H]1C(=O)O[C@@H](C#N)c1cccc(Oc2ccccc2)c1,inactive
10,CCOP(O)OCC,inactive
11,COC(C)(C)CCC[C@H](C)C/C=C/C(C)=C/C(=O)OC(C)C,inactive
12,Nc1ccc(N=Nc2ccc(-c3ccc(N=Nc4c(S(=O)(=O)O)cc5cc(S(=O)(=O)O)c(N=Nc6ccccc6)c(O)c5c4N)cc3)cc2)c(N)c1,19.7 µM (active)
13,O=C(NC(=O)c1c(F)cccc1F)Nc1ccc(OC(F)(F)C(F)OC(F)(F)F)c(Cl)c1 (stereo not given),inactive
14,CC1Sc2c(C(=O)O)c(=O)c3cc(F)c(N4CCNCC4)cc3n21 (stereo not given),inactive
15,Nc1nc(N)nc(N)n1,inactive
16,ClCCCCBr,inactive
17,CC1CC(CC2CCC(N)C(C)C2)CCC1N (stereo not given),inactive
18,CN1C(=O)NC(=O)C(C)(C2=CCCCC2)C1=O (stereo not given),inactive
19,CCCN(CC1CC1)c1c([N+](=O)[O-])cc(C(F)(F)F)cc1[N+](=O)[O-],inactive
20,Sc1ccccc1Cl,inactive

row,SMILES,Potency
1,COc1c(C(C)(C)C)cc([N+](=O)[O-])c(C)c1[N+](=O)[O-],inactive
2,Cc1c(F)c(F)c(COC(=O)C2C(/C=C(\Cl)C(F)(F)F)C2(C)C)c(F)c1F (stereo not given),inactive
3,O=C(O)C1(c2ccc3c(c2)OC[C@H](Cc2ccc(-c4ccccc4)cc2)[C@H]3O)CCCC1,inactive
4,CN1C[C@H](CNC(=O)OCc2ccccc2)C[C@@H]2c3cccc4c3c(cn4C)C[C@H]21,inactive
5,CC(=O)[C@H]1CC[C@H]2[C@@H]3CC[C@H]4C[C@](C)(O)CC[C@]4(C)[C@H]3CC[C@]12C,inactive
6,CC(C)(CCl)C(=O)Cl,inactive
7,CCOP(=S)(OCC)Oc1cc(Cl)c(Br)cc1Cl,inactive
8,C#CCOC(C(=O)OCCN(C)C)(c1ccccc1)c1ccccc1,inactive
9,CC(=O)c1cc2c(cc1C)C(C)(C)C(C)CC2(C)C (stereo not given),inactive
10,CC(O)(CS(=O)(=O)c1ccc(F)cc1)C(=O)Nc1ccc(C#N)c(C(F)(F)F)c1 (stereo not given),inactive
11,CC(Cl)Cl,inactive
12,CCOS(C)(=O)=O,inactive
13,O=C1NCN(c2ccccc2)C12CCN(CCCOc1ccc(F)cc1)CC2,7.5 µM (active)
14,COP(=O)(OC)O/C(=C/Cl)c1cc(Cl)c(Cl)cc1Cl,inactive
15,C=CCOC(C)=O,inactive
16,CCCCNP(N)(N)=S,inactive
17,BrCCCCBr,inactive
18,CCOc1ccc(C(C)(C)COCc2cccc(Oc3ccccc3)c2)cc1,inactive
19,COc1cc(Cl)c(OC)cc1Cl,inactive
20,Brc1ccccc1,inactive
